14-3-3 Bad inh: disrupts binding of bovine 14-3-3 zeta to phospho-Bad peptide. actives 0.71% (n = 220,000). P63103. inhibition, % at 21.7 µM. TR-FRET 14-3-3zeta/Dy647-pBad peptide displacement, 1 h;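 active = inhibition above about 70%, limit read from the data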;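 also: 0% = full 14-3-3 plus peptide FRET controls and 100% = background without 14-3-3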
Target sequence (P63103 whole entry, looked up): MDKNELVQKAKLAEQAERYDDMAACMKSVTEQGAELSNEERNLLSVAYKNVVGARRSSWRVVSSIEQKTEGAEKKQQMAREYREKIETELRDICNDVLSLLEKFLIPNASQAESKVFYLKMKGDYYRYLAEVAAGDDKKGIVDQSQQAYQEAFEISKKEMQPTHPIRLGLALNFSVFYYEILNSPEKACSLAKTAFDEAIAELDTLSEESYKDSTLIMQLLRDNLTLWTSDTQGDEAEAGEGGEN
Mcl1-Noxa inh: Mcl-1/Noxa interaction inhibition; TR-FRET Mcl-1/Noxa peptide binding, 2 h; inhibition, % at 21.7 µM; actives 1.5% (n = 220,000); AID 1022;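 active = compounds that cut the protein-peptide binding signal by more than 50% relative to plate controls in a single-dose test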;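 also: His-tagged Mcl-1 with rhodamine Noxa BH3 peptide and terbium anti-His antibody; 0% = Mcl-1 plus Noxa peptide wells and 100% = peptide-only wells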
Mcl1 Bid PPI: Mcl-1/Bid interaction inhibition | Q07820 | TR-FRET Mcl-1/Bid-Dy647 peptide binding, 1536-well | inhibition, % at 21.7 µM | actives 0.97% (n = 220,000);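 active = compounds that cut the binding signal by more than half at the single screening dose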;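 also: His-tagged Mcl-1 with europium anti-His antibody binding Bid BH3 peptide; 0% = Mcl-1 plus peptide wells and 100% = peptide-only wells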
p47phox inh: inhibitors of human p47phox binding. P14598. p47phox/p22phox peptide binding, fluorescence polarization, 2 h. inhibition, % at 24.7 µM. actives 0.53% (n = 220,000). AID 1274;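 active = inhibition above about 30%, limit read from the data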;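 also: 0% = p47phox with labelled peptide and 100% = labelled peptide alone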
Target sequence (P14598 whole entry, looked up): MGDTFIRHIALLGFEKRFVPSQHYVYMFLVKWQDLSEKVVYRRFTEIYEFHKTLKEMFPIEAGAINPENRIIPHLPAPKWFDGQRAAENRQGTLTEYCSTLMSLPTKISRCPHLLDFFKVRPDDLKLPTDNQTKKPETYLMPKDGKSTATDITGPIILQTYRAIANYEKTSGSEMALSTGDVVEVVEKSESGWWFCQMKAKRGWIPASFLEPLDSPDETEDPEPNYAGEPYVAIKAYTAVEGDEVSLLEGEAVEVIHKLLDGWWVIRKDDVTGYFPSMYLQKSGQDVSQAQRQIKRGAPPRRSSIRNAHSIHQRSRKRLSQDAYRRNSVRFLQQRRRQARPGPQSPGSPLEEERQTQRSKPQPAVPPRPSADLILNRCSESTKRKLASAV
Mcl-1 Bim block: disrupts Bim peptide binding to human Mcl-1; Q07820; Bead-based flow cytometry, Bim peptide-Mcl-1 binding; actives 0.1% (n = 190,000); inhibition, % at 10 µM; AID 1009; in the data active = inhibition above about 40%;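 also: 0% = no compound tracer wells and 100% = peptide blocker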
The depositor's hits bear a star; / = no result shown. Most compounds without a hit are left out; they make up all but 3.2% or so of the library.

SMILES | 14-3-3 Bad inh | Mcl1-Noxa inh | Mcl1 Bid PPI | p47phox inh | Mcl-1 Bim block
COc1cc(CNCc2ccc(SC)cc2)cc(OC)c1 | 48 | 25 | 51* | -33 | -4
COc1ccc(C(=O)N[C@H](C(=O)N2CCN(c3ccccc3F)CC2)C(C)C)cc1 | -11 | 15 | -15 | -5 | -1
COCCN(CC(=O)NC1CCCCC1)C(=O)/C=C/C(=O)c1ccc(OC)cc1O | 3 | 66* | 33 | -7 | -8
O=C(CCN1C(=O)/C(=C/c2ccc3c(c2)OCO3)SC1=S)NNC(=O)c1cccnc1 | 71* | 35 | 53* | 20 | -21
COc1cc(/C=C2\SC(=O)N(CCN)C2=O)ccc1OS(=O)(=O)c1cc(C)ccc1C | 84* | 6 | -21 | 72* | 2
Oc1ccc(N2CCN(c3nc(-c4cccs4)nc4ccccc34)CC2)cc1 | 6 | 94* | -42 | -8 | /
O=C(CS(=O)(=O)c1ccccc1)Nc1ccc(N2CCOCC2)cc1 | 33 | 4 | -24 | -16 | -4
Cn1c(=O)[nH]c2ccc([N+](=O)[O-])nc21 | 6 | 26 | -12 | 7 | -3
O=C(O)c1cc(-c2ccco2)nc2ccccc12 | 12 | 36 | -33 | -12 | -3
Cn1c(=O)c2c(nc(Cc3ccc(N)cc3)n2C)n(C)c1=O | -9 | 12 | 98* | -15 | /
O=C(NCCCCc1ccccc1)C1CC(c2ccccc2C(F)(F)F)=NO1 (centres undefined) | -1 | -3 | -23 | -19 | /
O=C(Cc1ccccc1)N(c1ccc(F)cc1)C1C=CS(=O)(=O)C1 (centres undefined) | 3 | 22 | -2 | 5 | 1
Brc1cc2c(cc1C1Nc3ccccc3C3C=CCC31)OCO2 (centres undefined) | 10 | 17 | -32 | -28 | -2
O=C(NC1CCCCC1)C(c1ccc(F)cc1)N(Cc1ccccc1)C(=O)CN1C(=O)c2ccccc2S1(=O)=O (centres undefined) | 6 | 12 | -18 | -14 | -3
O=C(/C=C/c1cccs1)N1CCN(c2ccc(O)cc2)CC1 | -8 | 79* | -55 | 3 | 2
CN(C)c1nc(Cl)nc(N(C#N)CCOc2ccccc2)n1 | -15 | 21 | -25 | 3 | 1
O=C(CSc1ccc(Cl)cc1)N1CCN(c2ccc([N+](=O)[O-])cc2Cl)CC1 | 1 | -1 | -4 | -3 | -1
CCc1cc(=O)oc2cc3occ(C)c3cc12 | 4 | 3 | -63 | 4 | -5
O=c1[nH]cc(C(F)(F)F)cc1NS(=O)(=O)c1ccccc1[N+](=O)[O-] | -1 | 13 | -15 | 2 | 2
O=C(c1ccc2c(c1)OCO2)N1CCC2(CC1)Oc1ccc(Cl)cc1C(=O)C21CC(c2ccc(Cl)cc2)=NO1 (centres undefined) | -2 | 1 | -54 | -176 | /
CCn1cc(C(=O)O)c(=O)c2cnc(N3CCN(C(=S)NC(=O)c4ccccc4Cl)CC3)nc21 | -6 | -37 | -10 | -16 | /
COC(=O)C1=CN(CC2CCCO2)C=C(C(=O)OC)C1c1ccsc1 (centres undefined) | -3 | 0 | 96* | -8 | 0
CC1(C)CC(=O)C2=C(C1)NC(=S)C(C#N)C21CCCCC1 (centres undefined) | -3 | 7 | -126 | 2 | /
CCN(CC)Cc1cc2[nH]c3c4ccc(Cl)cc4ncc3c2cc1OC | 9 | 63* | 7 | -4 | /
Cc1cc(SCC(=O)N/N=C/c2ccc(O)c(O)c2)c(C)cc1Br | -16 | 61* | 23 | -15 | 1
SMILES | 14-3-3 Bad inh | Mcl1-Noxa inh | Mcl1 Bid PPI | p47phox inh | Mcl-1 Bim block
Cc1c2cnn(CC(=O)Nc3c(F)c(F)cc(F)c3F)c(=O)c2c(C)n1Cc1ccc(F)cc1 | -3 | 62* | -16 | 10 | -2
Cc1cccc(C)c1NC(=O)COc1ccc2c(C)c(Cc3ccccc3)c(=O)oc2c1 | 5 | -31 | -21 | -18 | -5
CC(=O)c1ccccc1NS(C)(=O)=O | -3 | 7 | -15 | 0 | 0
COc1ccc(NC(=O)c2ccc(-c3ccccc3Cl)o2)cc1 | 3 | -2 | 6 | -14 | -1
COc1ccc(N2CCC(CNC(=S)Nc3cccc(C)c3)C2)cc1 (centres undefined) | -12 | 73* | -73 | -14 | 3
Cc1ccc(N2C(=O)c3n[nH]c(C)c3C2c2ccco2)cc1 (centres undefined) | -2 | 6 | -12 | 46* | -2
CCn1c(-c2ccccc2)c(C(=O)CCl)c2ccccc21 | -9 | -7 | -15 | 2 | 0
CCOC(=O)c1c(NC(=O)C2CC2)sc2c1CC(C)(C)OC2 | 91* | 18 | 14 | 1 | /
Cc1ccc(NC(=O)COc2ccccc2C=O)cc1Cl | -3 | -1 | -17 | -1 | 0
O=C(O)CSCC(=O)Nc1ccc(-c2nc3ccccc3s2)cc1 | 9 | 56* | -10 | -26 | /
N=C(N)c1ccc(/C=C/c2ccc(C(=N)N)cc2O)cc1 | 1 | 66* | -92 | 20 | /
O=C(O)c1cccc(N2C(=O)/C(=C/c3ccc(SCc4ccc(Cl)cc4)o3)SC2=S)c1 | 85* | 89* | 84* | -174 | 11
CC(=O)Nc1ccc(S(=O)(=O)N2CCN(Cc3ccccn3)CC2)cc1 | 71* | 0 | 29 | -5 | -1
CCCCN(C(=O)c1cccc2c(=O)c(C)c(-c3ccccc3)oc12)c1ccccc1 | 11 | -3 | -12 | -13 | -1
CCc1nnc(NC(=O)c2ccc(-c3ccccc3Cl)o2)s1 | 18 | 20 | 53* | -6 | 1
CCOC(=O)N1CCC(N2Cc3cccc(C(=O)NCc4ccc(OC)cc4)c3C2=O)CC1 | -2 | 24 | -13 | -16 | 3
COc1ccc(OC)c(CC(NC(C)=O)C(=O)NC2CCN(c3nc(OC)nc(OC)n3)CC2)c1 (centres undefined) | -1 | -5 | -6 | -1 | 0
Cn1c(=O)c2c(nc(NCc3ccco3)n2CC(O)COc2ccccc2)n(C)c1=O (centres undefined) | 8 | 81* | -12 | -10 | -5
CCOC(=O)Nc1ccc(S(=O)(=O)NCc2ccccc2)cc1 | -6 | -8 | -17 | 38* | 0
COc1ccc(N2CCN(C(CNS(=O)(=O)c3ccc4c(c3)OCCO4)c3ccco3)CC2)cc1 (centres undefined) | 9 | 27 | -29 | -3 | 52*
Cc1nc2cc(C)c(C)cc2s1 | 1 | -6 | -36 | -6 | -1
COc1ccc2ccccc2c1C1CC(=O)N2CN(C3CCCCC3)CSC2=C1C#N (centres undefined) | 12 | 63* | -6 | 0 | -8
COc1ccc(C(=O)c2sc3nc(-c4ccc(OC)cc4)ccc3c2N)cc1 | 15 | 77* | 23 | -19 | 0
Nc1nc(Sc2c([N+](=O)[O-])cc(C(F)(F)F)cc2[N+](=O)[O-])n[nH]1 | -8 | 6 | -35 | 1 | /
O=C(O)CNc1ncccc1[N+](=O)[O-] | -4 | 29 | -12 | 50* | -5
CC(C)NC(=O)Cn1cc(C(=O)COc2ccccc2)c2ccccc21 | 1 | 16 | 0 | -2 | 4
CSc1nn2c(C(F)(F)F)cc(C(F)(F)F)nc2c1C(N)=O | 9 | 37 | 32 | 5 | /
c1cncc(-c2nc(NCc3ccco3)c3ccccc3n2)c1 | 67 | 51* | 53* | -9 | -2

Screens from PubChem.
